Measured values taken from the supplement of paper PMC10338343.
± gives the standard deviation.

Test system: MILI (PIWIL2) piRISC loaded with piRNA #1 (26 nt)
Assay: pre-steady-state target cleavage rate (min^-1); guide: piRNA #1 5'p-UGAGGUAGUAGGUUGUAUAGUAUCCA; MIWI and MILI are mouse PIWI proteins and EfPiwi is from a freshwater sponge; tags in brackets are library labels; higher = faster piRNA-guided slicing of the target
Conditions: auxiliary factor: 500 nM mouse GTSF1
How it was run: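 With or without 500 nM GTSF1 partner protein, 1 nM active affinity-purified piRISC carrying one synthetic guide was mixed with 0.1 nM transcribed, DNA-blocked target RNA library in HEPES–potassium acetate buffer at 33 °C for 0–8 or 0–960 min. Uncleaved targets were sequenced and normalised to depth and to weakly complementary targets, three trials were pooled, and k3 was capped at 0.0001 min^-1. The pre-steady-state cleavage rate came from a burst-and-steady-state fit.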

Sequence: GGAGACCUUAGUUUACAACCUACUACCUCA
- pre-steady-state target cleavage rate: 0.0381 ± 0.012

Sequence: GGAGACCAUACUAUACAAGCUUCUACCUCA
- pre-steady-state target cleavage rate: 0.036 ± 0.007

Sequence: GGAGACCUAUGUAUACAAGCAACUACCUCA
- pre-steady-state target cleavage rate: 0.0055 ± 0.0022

Sequence: GGAGACCUAACUAUAGAACCUACUACGUCA
- pre-steady-state target cleavage rate: 0.0322 ± 0.01

Sequence: GGAGUGGAUUCUAUAGAACCUACUACCUCA
- pre-steady-state target cleavage rate: 0.179 ± 0.012

Sequence: GGAGACCUUACUAUACAACCUACUAGCUGA
- pre-steady-state target cleavage rate: 0.00949 ± 0.0037

Sequence: GGAGACCUAUGAAUGCAACCUACUACCUCA
- pre-steady-state target cleavage rate: 0.00733 ± 0.0031

Sequence: GGAGACGAUACUAAACAAGCUACUACCUCA
- pre-steady-state target cleavage rate: 0.268 ± 0.016

Sequence: GGAGACCUAACUAUACUACCUACUUCCUCA
- pre-steady-state target cleavage rate: 0.0587 ± 0.013

Sequence: GGAGACCUAUCUUUACUACCUACUACCUCA
- pre-steady-state target cleavage rate: 0.0305 ± 0.008

Sequence: GGAGACCUAUGAUAACAUCCUACAACCUCA
- pre-steady-state target cleavage rate: 0.00633 ± 0.0025

Sequence: GGAGACCUAUGUAUACAUCCUAGUACCUCA
- pre-steady-state target cleavage rate: 0.015 ± 0.0049

Sequence: GGAGACCUAACAAUACAACCAACUACCUCA
- pre-steady-state target cleavage rate: 0.00518 ± 0.004

Sequence: GGAGUGGAUACUAUACAAGCUACUAGCUCA
- pre-steady-state target cleavage rate: 0.0419 ± 0.0091

Sequence: GGAGACCUUUCUAUACUACCUACUACCUCA
- pre-steady-state target cleavage rate: 0.0739 ± 0.011

Sequence: GGAGACCUAUCAAUACAUCCUACUACCUCA
- pre-steady-state target cleavage rate: 0.109 ± 0.02

Sequence: GGAGACCUAUCUAUACAACCAACUACCACA
- pre-steady-state target cleavage rate: 0.00574 ± 0.0023

Sequence: GGAGACCUUACAAUACAAGCUACUACCUCA
- pre-steady-state target cleavage rate: 0.191 ± 0.011

Sequence: GGAGACCUAUGAUAACAACUUACUACCUCA
- pre-steady-state target cleavage rate: 0.00545 ± 0.0023

Sequence: GGAGACCUUACUAUACAACCUACUCCUCA
- pre-steady-state target cleavage rate: 0.00492 ± 0.0027

Sequence: GGAGACCUAUGAUAUGUUCCUACAAGCUCA
- pre-steady-state target cleavage rate: < 0.0001

Sequence: GGAGACCUAUGAAUACAACCUACUACCCUCA
- pre-steady-state target cleavage rate: 0.00533 ± 0.0019

Sequence: GGAGACCUUACUAUACUACCUACUAGCUCA
- pre-steady-state target cleavage rate: 0.142 ± 0.016

Sequence: GGAGACCUAUGUAUACAACGUACUACCUCA
- pre-steady-state target cleavage rate: 0.00969 ± 0.0018
